# Experimental data from the supplement of paper PMC10105736.
# Values without a mark were called inactive.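 How the source made its calls: active = MAPPIT score above the 99th percentile of random reference set scores in the same batch; inactive = at or below it.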
# B1: eIF3m (protein)
# chain: MTSHPVFIDLSLDEQVQELRKYFKKLGAEISSEKSNKGVEDDLHKIIGVCDVCFKDGEPSQIDGILNSIVSIMITIPLDRGENIVLAYCEKMTKAPNLPLGKVCLQSLWRLFNNLDTASPLRYHVYYHLVQVAKQCEQVLEVFSGVDQLKSQFANCPPSSEQMQKLYRLLHDVTKDTNLELSSKVMIELLGTYTADNACVAREDAMKCIVTALADPNTFLLDPLLSLKPVRFLEGDLIHDLLSIFVSEKLPAYVQFYEDHREFVNSQGLNHEQNMKKMRLLTFMQLAESSPEMTFETLTKELQINEDEVEPFVIEVLKTKLVRARLDQANQKVHISSTMHRTFGAPQWEQLRDLLQAWKENLSTVREGLTSVSSAQLDLARSQKLIH
# B2: Patj (protein)
# chain: MHLSADISSALQQIEAVKKGIDESDDPKLQMQTAESLSTILGILQDPVFRTIVHVQDSLSELNAQLAQHPSMLPNDFDIDVAGNLVLSLNGGEVMYDFDEQRSSSHSHSAPGSPDKSGGVGEEPRPQSQNSKGAGVADLYATDYAQIQAIELVNDGTGLGFGIIGARNSGVIVKTILPGGVADKDGRLRSGDHILQIGDVNLHEMVSEQVAAVLRQSGTHVRLVVARPVEQSVPTPQYALEPGTAVVPTRVLVDPAELERYLISTGYPEIFGESSTASTPQTTTEDDRFVYRGETSMLIDPNIDLEELLALPETEKLQVELKKDANGLGITIAGYVCEKEELSGIFVKSVSPGSAADLSGRIRVNDRIIEVDGQSLQGYSNHQAVELLKKSGQVVNLRLERYLRGPKFEQLQQAIAANDKLPSSAPGTPSRAPMPTPVATTSSATTTPSRSITRELEEEALPAPEAFMTTPPSVTTMTTTTLSSFGAGKQLVAVRDSLDGSTKIIPTEVVPLADKTEAKNSGVITRHKYYTDPELSDDAETEIIRKWQKIVGSDVEVIVAQIKKFAVGGLGISLEGTVDVEGGREVRPHHYIRSILPDGPVGVNGVLRSGDELLEVNGERLLGMNHLEVVAILKELPLDVRMVCGRNRNSSLLPFSDDTLKKLSNNFENLLPATDRLVKAKSDGSLATAGSVADGDSVAAAAASFSKLKSRSLEPLTGLAMWSSQPQIIELVKGDRGLGFSILDYQDPLDPNDTLIVIRSLVPGGVAQLDGRLIPGDRLLFVNSINLENASLDQAVQALKGASKGVVRIGVAKPLPMTDNSLKACSNASTTSEETLDAQPSPPALPTVAPPAMPPSASMGAEPDLIPDWRN
# B3: Mul1 (protein)
# chain: MEFLHESVALGVDLLILGLCAREYVHYKRTAKVLKAAPQYNIDGDLKSVVERQRDKKIPYAVIRGTVTPIGVPLRSSLVPSVSGVLQIVKLHEHRVTRGFAGFWTEQHKLLHESANEMPFELRNQSHGVEIVDALSAAVLDVDVVYDNYEPSNLSLFDHVFGFFSGVRQRGLQTTEEVLREGSFLTAIGELELDGDTLRMQPSNEGPLFLTTATKSTLIKRFEDAKTTTILKLVVCSTISAILVAFIAKKLYRKRKQEREEAKIRERLDTERRERRARSRPHTLSQDQLCVVCSTNPKEIILLPCGHVCLCEDCAQKISVTCPVCRGSIVSKAAAFIA
# B4: slp2 (protein)
# chain: MVKIEEGLPSSEISAHSLHFQHHHHPLPPTTHHSALQSPHPVGLNLTNLMKMARTPHLKSSFSINSILPETVEHHDEDEEEDVEKKSPAKFPPNHNNNNLNTTNWGSPEDHEAESDPESDLDVTSMSPAPVANPNESDPDEVDEEFVEEDIECDGETTDGDAENKSNDGKPVKDKKGNEKPPYSYNALIMMAIRQSSEKRLTLNGIYEYIMTNHPYYRDNKQGWQNSIRHNLSLNKCFVKVPRHYDDPGKGNYWMLDPSAEDVFIGGSTGKLRRRTTAASRSRLAAFKRSLIGPMFPGLAAYPQFGQFLTYPPTAPSLLASMYQRYNPFAPKGGPGHPGLPPGLPGLPGPPGPQGPPGPPPPPFVAPPTSSELYQRLQYQQLLHQHAAAAALAAHQRQLSVAAASAASQPPPTHHHPHLAVGQAPLSPGGDSPGPSPQPLHKPVTVVSRNS
# B5: mbo (protein)
# chain: MSLTDVLELNKTELFAKIRNGLPVVQRTQNLLDCKDDLLFAWHAKDSCLLVRNWRSSLAAKVNIQFQTLIPSSLVSLEVDRVLASNEGSLVALSGPRGVVIMELPRRWGPDGYYKDGKPVITCRTFGLDTQLFLKNPHLEVRQVRWHPHSVSDSTLLVLLNNNTIRVYNHSKLRHVWQVGPPVLRSGANNSLCDFGELAVDFDIAPAAKPRVTEPETAGNNETTLDKSNKTLVAAKSLPKQERIEWPMVVLRENGNIYILMTGVDSENTRLQGPVTITPQAHDNYGLESCALMIIPSLPPTIVIAESNGKLHHALLMEAEATEHSFNEVDDSVLIEPAEYVVHVLETVELELGISAPATGKEGGNCPIYLKRDLINELRYFAYHNAGLHAVTVSFIAELQRYLESESDEDRLELAVSASAEYILCTKFDSSETVNAVFGLALLQIPAGIVLLLGSGQVISLKLVIDAQLLVTPNENKPVDSEVSQQESGPPFVDTIKSLLQRSVNQPILADKLSSPSAQESFELLNQAIEVLREQYLKRHDLVRAAFTRHINQIQLKKEQQLQEIQDLEQERELISERAHKLAERFEEISYNQELLVRKCNALMQRANASLPNSVIAEREFSQEVIRLNKVTQSLAAGLETAKKTFNKQRYHIAQSQEDLKKNAYELPEKQHRTITEILTQLTGEIDRQITDVKRINKIVGI
# B6: Slh (protein)
# chain: MLTLRERQINAIKQMLNLNSQQPKALAAEPVWKILIYDRVGQDIISPIISIKELRELGVTLHVQLHSDRDSIPDVPAIYFCLPTDENLDRIQQDFSSGLYDVYHLNFLAPITRSKIENLAAAALHAGCVANIHRVYDQYVNFISLEDDFFILKHQQSDQLSYYAINRANTRDEEMEALMDSIVDSLFALFVTLGNVPIIRCPRNSAAEMVARKLEKKLRENLWDARANLFHMDATQAGGGVFSFQRPVLLLLDRNMDLATPLHHTWSYQALVHDVLDLGLNLVYVEDETASAGARKKPKACDLDRNDRFWMTHKGSPFPTVAEAIQEELESYRNSEEEIKRLKTSMGIEGESDIAFSLVNDTTARLTNAVNSLPQLMEKKRLIDMHTKIATAILNFIKARRLDSFFEIEEKVMSKQTLDRPLLDLLRDGEFGQAEDKLRLYIIYFICAQQLPESEQERLKEALQAAGCDLTALAYVQRWKGIMNRSPSISQATQYEGGGTKTVSMFTKLVSQGSSFVMEGVKNLVVKRHNLPVTKITEQVMECRSNAETDDYLYLDPKLLKGGEVLPKNRAPFQDAVVFMVGGGNYIEYQNLVDFIKQKQTSNVQRRIIYGASTLTNARQFLKELSALGGEIQSPTATS
# B7: MED6 (protein)
# chain: MASRQMTNDHLRLSWHDTQMMATLSPQTVMDYFCRKSNPFYDHMCNNETVRMQRLGPEHLHNMIGLEYILLHVAEPILYVIRKQHRHNPSEATPIADYYIIGGTVYKAPDLANVINSRILNTVVNLQSAFEEASSYARYHPNKGYTWDFSSNKVFSDRSKSDKKDANSAKDENSGTLFQKQRVDMLLAELLRKFPPPIPPMLQNLQQPPPAGDDLNTARNASEMNNATGPLDIKTEGVDMKPPPEKKSK
# B8: Arl8 (protein)
# chain: MLALINRILEWFKSIFWKEEMELTLVGLQFSGKTTFVNVIASGQFAEDMIPTVGFNMRKITRGNVTIKVWDIGGQPRFRSMWERYCRGVNAIVYMVDAADLDKLEASRNELHSLLDKPQLAGIPVLVLGNKRDLPGALDETGLIERMNLSSIQDREICCYSISCKEKDNIDITLQWLIQHSKSQSR
# B9: Nop17l (protein)
# chain: MSASRSRNKQSKLCDDERLDISRDEFNRFQEAFGKEEFRKLFFDYVDEIQDPENRKIYESEITQLEKERGVEVRFIHPKPGFVIKTALDGELKCFINIASCEEIQRPKNEVATDPSSGSRGLSWSIPMAQTTSRDDFDAKNNHCKVFDVVFHPDALHLAMRNKQFRQCLIDTALDAIEREYKVSLDRANLKFPKLDYKGIPRPTVIRKMADNPTAEEQEPHPLAHMFPTKPPAPGKQEPRVLPMKTKPSPVPEFTVPRYTIKHSHDVDLSEYTDELDAKLHVTVPRSLVVEIELPLLRSTAECQLDVTSKSIYLFSERQGAKYRLKLDLPFIVDDKAGRARFDTDMRRLSITLPVVRKSIQEQAQMHETLRHFSREDSGVELHSNSESPVEEDPDGELSDSKADISETSSPSVAPANSPFLKSSVHYQLPSKFDCNVLDNVMAFVLHVPNVQPDSIEQLREQRSLHLKFATIGSGYYPTHYAFYVELSAEHEDSSIESAEAEAWDNNVVLKLCLNSQSETPASYLAGLDATELKEYPVHGQYHVKSKGKVNAKKDNAPLDVKFERNQEGHALKVTIRPGTKEEEEDKENQDQEPESDQQQQQQVQNKKPGKKQRKKNKKERSLSESACADMILQEPLAKTNELQPRATFKLPPQRKQRSYSECNDSTGRSHRGILKRFSRYGPRPSMSDSWSSIDDSSSYSCSVDASGTSLFSQSFGGIPEEDRSDAGLSESCKKTVRFNDHIMKQVFRLDSSILGQRKKNQKRRDLKLRAQQRRLSEGDSVDYEETRGSALKQEENPSRNCNDSGLDLTGAAGAHSNNNESDAKNTMMFEMDD
# B10: eIF2gamma (protein)
# chain: MATAEAQIGVNRNLQKQDLSNLDVSKLTPLSPEVISRQATINIGTIGHVAHGKSTVVKAISGVQTVRFKNELERNITIKLGYANAKIYKCDNPKCPRPASFVSDASSKDDSLPCTRLNCSGNFRLVRHVSFVDCPGHDILMATMLNGAAVMDAALLLIAGNESCPQPQTSEHLAAIEIMKLKQILILQNKIDLIKESQAKEQYEEITKFVQGTVAEGAPIIPISAQLKYNIDVLCEYIVNKIPVPPRDFNAPPRLIVIRSFDVNKPGCEVADLKGGVAGGSILSGVLKVGQEIEVRPGVVTKDSDGNITCRPIFSRIVSLFAEQNELQYAVPGGLIGVGTKIDPTLCRADRLVGQVLGAVGQLPDIYQELEISYYLLRRLLGVRTDGDKKGARVEKLQKNEILLVNIGSLSTGGRISATKGDLAKIVLTTPVCTEKGEKIALSRRVENHWRLIGWGQIFGGKTITPVLDSQVAKK
# B11: CG6724 (protein)
# chain: MDVDNGEGQVQVHLKTKQEHYAVPDVPYAIDGTVTTVELNTFVNALLRQKDGSSDTDFDFLVFDEYLRGRLCDHLREKAISFEDAIEIEYVERFPAPEPQDCLLHDDWVSAVKARGKWILSGCYDNTLNLWTNKGKHILTISGHTAPIKAVDWISLDEETGRFVSTSQDQTAMLWQWNVGSNSVECVSVCKGHERGVDSVSVSPDGLRFATGSWDTMLKVWSAELDDAVEGSSKRMKESGVRTPKITLQGHRESVSAVQWMDATTLLTGSWDHTLKVWDLSLEGIKTEISTNKSIFDASYSKLNRLILTASADKNLRLYDPRTNQGSVVRNTYLGHNAWVQTVMWSTTEEFLFVSGAYDNQNKLWDCRSPKAPLYDLLGHGEKVLDIDWSNPKYIVSGGVDNTVRVFKSRKALAEEAETK
# Tests used:
# Test in all cases: MAPPIT interaction score (arbitrary units); higher = stronger binary interaction signal, active = hit call of the paper
# eIF3f1 = conditions: MAPPIT configuration: N-N; pair source set: Lit-BM-16
# fz = conditions: MAPPIT configuration: N-C; pair source set: Lit-BM-16
# e(y)2 = conditions: MAPPIT configuration: N-N; pair source set: screen_2
# gsb-n = conditions: MAPPIT configuration: N-N; pair source set: Finley_Y2H
# emb = conditions: MAPPIT configuration: N-N; pair source set: Lit-BM-16
# fon = conditions: MAPPIT configuration: N-N; pair source set: Finley_Y2H
# glob1 = conditions: MAPPIT configuration: N-N
# fwe = conditions: MAPPIT configuration: N-C; pair source set: screen_4
# flw = conditions: pair source set: Lit-BM-16
# grp = conditions: MAPPIT configuration: N-N; pair source set: DPIM
# 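Further: HEK293T cells with Epo stimulation, STAT-responsive firefly luciferase reporter, fold induction versus unstimulated cells divided by the larger fold induction of two negative controls lacking either bait or prey.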
binder,measurement,setting,value
B1,MAPPIT interaction score,eIF3f1,5.38 (active)
B2,MAPPIT interaction score,fz,2.4
B3,MAPPIT interaction score,e(y)2,5.68 (active)
B4,MAPPIT interaction score,gsb-n,-0.371
B5,MAPPIT interaction score,emb,0.0885
B6,MAPPIT interaction score,fon,-0.252
B7,MAPPIT interaction score,glob1; pair source set: Lit-BS-16,-0.386
B8,MAPPIT interaction score,fwe,3.21
B9,MAPPIT interaction score,flw; MAPPIT configuration: N-C,3.31
same,MAPPIT interaction score,flw; MAPPIT configuration: N-N,0.884
B10,MAPPIT interaction score,glob1; pair source set: RRS,0.425
B11,MAPPIT interaction score,grp,0.11
